Broadly, the inhibition is the drop in the measured response relative to a control, in per cent.

The structures appear in SMILES notation. Calls of active or inactive are those of the source.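 Rule for the calls: active = blocks over 70% of labeled estradiol binding at 10 µM, or over a set limit at 100 nM; inactive = the rest.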

For the experiment, the target named is Estrogen receptor beta (Homo sapiens) (UniProt Q92731). Put plainly: displacement of fluorescent estrogen from ERbeta – cell-based, Cos7 ERbeta-GFP, flow cytometry, primary screen (AID 1210).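 Note: 0% = DMSO vehicle wells and 100% = complete loss of labeled estradiol signal.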 The following applies: fluorescent estrogen binding, stronger effect = higher value. Background: A flow cytometer gives signals particle by particle.
Sequence of Estrogen receptor beta (Homo sapiens) (Q92731 whole entry, looked up): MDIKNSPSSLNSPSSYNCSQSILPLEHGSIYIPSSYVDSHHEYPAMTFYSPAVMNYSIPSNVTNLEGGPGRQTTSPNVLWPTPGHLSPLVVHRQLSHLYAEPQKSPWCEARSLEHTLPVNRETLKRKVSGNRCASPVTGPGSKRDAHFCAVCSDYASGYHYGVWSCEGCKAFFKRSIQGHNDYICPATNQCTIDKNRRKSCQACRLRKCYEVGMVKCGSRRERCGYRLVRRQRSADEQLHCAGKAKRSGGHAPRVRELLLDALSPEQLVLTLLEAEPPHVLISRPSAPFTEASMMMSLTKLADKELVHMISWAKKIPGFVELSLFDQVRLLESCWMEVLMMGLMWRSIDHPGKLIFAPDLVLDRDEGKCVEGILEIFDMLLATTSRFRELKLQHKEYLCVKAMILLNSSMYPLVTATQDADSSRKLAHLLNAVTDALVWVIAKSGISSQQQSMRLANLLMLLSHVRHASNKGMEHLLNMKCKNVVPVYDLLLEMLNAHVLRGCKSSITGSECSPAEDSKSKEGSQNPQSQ
[1] abbreviates: ligand binding inhibition, at 0.1 µM.

For `Nc1ccc2nc(-c3cccs3)[nH]c2c1`, the inhibition is 50% (inactive) (at 10 µM) and 34% under setting [1].
The corresponding values for `O=C(Nc1ccccc1[N+](=O)[O-])C1=C(O)CCn2c1nc1ccccc12` are 37% (inactive) and 46%.
For `CCc1ccc(Nc2cc(C(=O)NCCCN3CCOCC3)c3ccccc3n2)cc1` the same measures were 38% (inactive) and 12%.
With `COc1ccc(N=Cc2sc(O)c3ccccc23)cc1`, the inhibition (at 10 µM) was 47% (inactive) and the inhibition under setting [1] was 22%.
The corresponding values for `Oc1ccccc1N=Nc1nc(-c2ccccc2)c(-c2ccccc2)[nH]1` are 36% (inactive) and 36%.
As for `CCn1c(SCC(=O)c2ccc(O)c(O)c2)nnc1-c1ccccc1OC`, the inhibition is, setting by setting: (at 10 µM) 58% (inactive); under setting [1], 3%.
For `CC(=O)c1ccc(NCC(=O)N2CCN(c3ccccc3)CC2)cc1`, the inhibition was 72% (active) (at 10 µM) and 41% under setting [1].
On to `Cc1cc(C)c2c(c1)NC(c1cc3c(cc1Br)OCO3)C1CC=CC21` (stereo not given), for which the inhibition is 42% (inactive) (at 10 µM) and 46% under setting [1].
For `O=c1cc(-c2ccc(O)c(O)c2)oc2c(C3O[C@H](CO)[C@@H](O)[C@H](O)[C@H]3O)c(O)cc(O)c12` (stereo not given in full) the same measures were 40% (inactive) and 17%.
The corresponding values for `Cc1ccc2nc(/C(C#N)=C\c3ccc(N4CCCCC4)c([N+](=O)[O-])c3)[nH]c2c1` are 15% (inactive) and 6%.
The corresponding values for `COc1ccc(N2Cc3cccc(C(=O)N4CCN(C(=O)c5ccco5)CC4)c3C2=O)cc1` are 29% (inactive) and 27%.
`CCCSC1=N/C(=C\C=C\c2ccco2)C(=O)S1`: the inhibition reads like this: (at 10 µM) 47% (inactive); under setting [1], 31%.
For `CCc1cccc2c(C(=O)Cn3nnc(-c4ccc(OC)c(OC)c4)n3)c[nH]c12` the same measures were 53% (inactive) and 52%.
For `Cc1ccc(S(=O)(=O)Cc2ccc(C(=O)N3CCc4ccccc4C3)o2)cc1` the same measures were 43% (inactive) and 10%.
For `Cc1ccccc1Nc1nnc(SCC(=O)NC(=O)NCc2ccco2)s1` the same measures were 0% (active) and 67%.
Regarding `CCOC(=O)C1=C(C)NC(=O)NC1c1ccco1` (stereo not given), the inhibition is 11% (inactive) (at 10 µM) and 15% under setting [1].
The corresponding values for `CC(C)C1Nc2c(O)cc(Cl)c([N+](=O)[O-])c2C2C=CCC21` (stereo not given) are 28% (inactive) and 5%.
The corresponding values for `Cc1ccccc1CSCC(=O)NC(=O)NCc1ccco1` are 27% (inactive) and 35%.
The corresponding values for `CCc1oc2ccccc2c1C(=O)c1cc(Br)c(O)c(Br)c1` are 45% (inactive) and 9%.
On to `C=CCSC1=N/C(=C\C=C\c2ccco2)C(=O)S1`, for which the inhibition is, setting by setting: (at 10 µM) 24% (inactive); under setting [1], 1%.
For `Brc1cc2c(cc1C1Nc3ccccc3C3C=CCC31)OCO2` (stereo not given) the same measures were 20% (inactive) and 25%.
The corresponding values for `O=S(=O)(NCCc1csc(-c2cccnc2)n1)c1ccc(Cl)s1` are 69% (active) and 78%.
The corresponding values for `Oc1ccccc1C1=Nc2ccccc2N=C(c2cccs2)C1` are 19% (inactive) and 17%.
Regarding `Nc1nc(N)c2sc3nc4c(cc3c2n1)CCC4`, the inhibition (at 10 µM) is 29% (inactive) and the inhibition under setting [1] stood at 7%.
The corresponding values for `CCNC(=O)c1ccc2c(c1)C1C3CCC(C3)C1C(c1ccccc1)N2` (stereo not given) are 29% (inactive) and 58%.
With `CCn1c(=NC(=O)c2ccc(N3C(=O)CCC3=O)cc2)sc2c(OC)ccc(OC)c21`, the inhibition was 64% (inactive) (at 10 µM) and 57% under setting [1].
The corresponding values for `Oc1ccc(N=Cc2ccc(O)c(O)c2)cc1` are 34% (inactive) and 20%.
As for `Nc1ncnc2c1ncn2C1CCC(CO)C(O)C1` (stereo not given), the inhibition was 48% (active) (at 10 µM) and 69% under setting [1].
Consider `O=C(CSc1nc(C2CCCCC2)n(-c2ccccc2)n1)NCC(F)(F)F`, for which the inhibition runs as follows: (at 10 µM) 0% (inactive); under setting [1], 21%.
Regarding `O=C(Cc1cccs1)Nc1ccc(S(=O)(=O)N2CCCCC2)cc1`, the inhibition was 37% (inactive) (at 10 µM) and 38% under setting [1].
For `Cc1nn(-c2ccccc2)c(C)c1NC(=O)Cc1cccs1` the same measures were 67% (inactive) and 25%.
For `O=c1cc(-c2ccco2)oc2c1ccc1ccccc12` the same measures were 49% (inactive) and 22%.
As to `Cc1ccc(-c2nn(-c3ccccc3)cc2/C=N/NC(=O)c2ccc(Br)o2)cc1`, the inhibition runs as follows: (at 10 µM) 38% (inactive); under setting [1], 58%.
The corresponding values for `COc1cc(CCC(=O)OCC(=O)Nc2ncc(Cl)cc2Cl)cc(OC)c1OC` are 52% (inactive) and 8%.
For `COc1ccc(C2Nc3ccccc3C(=O)N2c2ccc(F)cc2)cc1CSc1ccccn1` (stereo not given) the same measures were 6% (inactive) and 30%.
For `Oc1ccc(-c2cn3cc(C(F)(F)F)ccc3n2)cc1` the same measures were 41% (inactive) and 10%.
For `COC(=O)c1ccccc1NC(=O)c1noc2c1CCC2`, the inhibition is 38% (inactive) (at 10 µM) and 26% under setting [1].
Regarding `COc1ccc2c(c1OC)C(=O)N1N=C(c3ccc(O)cc3)CC21` (stereo not given), the inhibition (at 10 µM) is 21% (inactive) and the inhibition under setting [1] came out at 39%.
For `O=S(=O)(NCc1csc(-c2cccnc2)n1)c1ccc(Cl)s1` the same measures were 31% (inactive) and 19%.
The corresponding values for `Cc1nn2cc(-c3ccc(N)cc3)nc2s1` are 23% (inactive) and 15%.
